# Test results taken from PubChem BioAssay AID1745849 (National Center for Advancing Translational Sciences (NCATS), 2022).
# Hit rate of the full screen: of about 2,100 compounds, about 320 (15%) were called active. Not shown: some 52% with an inconclusive outcome. Calls come from the whole dose curve; as a rule, active = well fitted cell-killing curve with a large enough effect; inconclusive = small, poorly fitted or top-dose-only effect, or effect the other way; inactive = flat fitted curve, though single readings scatter. The list shows a part of the results. Where a call stands in place of a potency, no number is given.
# Assay: Viability Counterscreen for CMV-Luciferase Assay of Inhibitors of ATXN expression; note: nearly all actives have a fitted effect of over 55% in size
# Conditions: HEK-293 CMV-luciferase cells viability, protease fluorescence, 24 h
# In short: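 Cells: HEK-293/CMV-luc in phenol-red-free DMEM, 2 hr settle. Cpd dose, 24 hr, 37 °C, 5% CO2. Viability: Gly-Phe-AFC 25 uM final, 30 min, fluor. Then SteadyGlo, 5 min RT, lumin.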
# Potency is the fitted concentration of half-maximal effect.
row,Compound,Potency
1,CCC1=C(OC(=O)N(CC)CC)N2C(=O)OC(=NCCc3c[nH]c4ccccc34)[C@]2(Cc2ccccc2)[C@H]2C1=CC[C@H]1C(=O)N(c3ccccc3)C(=O)[C@H]12,inactive
2,CCCCC(=O)N(C)c1c(CC)nc2c(OCc3ccc(Cl)cc3Cl)cccn12,inactive
3,COc1cc(N)ccc1Nc1c2ccccc2nc2ccccc12,14.1 µM (active)
4,CCCCC(=O)NC(c1ccco1)c1cc(Cl)c2cccnc2c1O (stereo not drawn),inactive
5,CCCCCn1c(=N)n(CC(O)COc2ccccc2OC)c2ccccc21 (stereo not drawn),3.16 µM (active)
6,CC(C)Nc1nc(NC(C)C)nc(N(C#N)CCOc2ccc(Cl)cc2Cl)n1,inactive
7,C=CCc1cccc(/C=N/NC(=O)CCCNc2ccc(C)cc2)c1O,20 µM (active)
8,N#Cc1ccc(-c2nc3cc(Cl)ccc3c(=O)n2O)cc1,inactive
9,CC(=O)Nc1ccc(CNc2nc(NC(C)C)nc3cc(-c4ccccc4)sc23)cc1,25.1 µM (active)
10,Cc1cc(OCC(=O)NC(C)c2ccccc2)ccc1[N+](=O)[O-] (stereo not drawn),inactive
11,COc1ccc2c(c1)CC(N1CCN(C)CC1)c1cc(OC)ccc1S2 (stereo not drawn),28.2 µM (active)
12,CC(C)(C)NCC(=Cc1ccccc1)C(=O)c1ccccc1,2.24 µM (active)
13,O=C(N/N=C/c1cc([N+](=O)[O-])ccc1O)c1ccc(COc2ccc3c(c2)CCC3)o1,11.2 µM (active)
14,CN(Cc1ccccc1)C(=O)c1ccc(Nc2nc(C(N)Cc3ccccc3)cs2)nc1 (stereo not drawn),10 µM (active)
15,COc1cccc2c1C(=O)c1c(O)c3c(c(O)c1C2=O)C[C@](O)(C(C)=O)C[C@H]3O[C@@H]1C[C@@H](N)[C@@H](O)[C@@H](C)O1,0.891 µM (active)
16,Cc1cc(/C=N/n2c(COc3ccccc3)nc3ccccc3c2=O)c(O)c([N+](=O)[O-])c1,12.6 µM (active)
17,CCOc1ccccc1NC(=O)N1CCC(c2nc3ccccc3[nH]2)CC1,inactive
18,C=CCOC(=O)C1=C[C@@H](c2ccc3c(c2)OCO3)C[C@@H](OCCCCO)O1,inactive
19,CCCCNCCCOc1cccc(Cl)c1Cl,inactive
20,Cc1cccc(OCCn2cc(/C=N/NC(=O)c3ccncc3)c3ccccc32)c1,inactive
21,Cc1nc(SC2CC(=O)N(c3ccccc3)C2=O)n[nH]1 (stereo not drawn),inactive

row,Compound,Potency
1,N#C/C(=C\C=C\c1ccccc1[N+](=O)[O-])C(=O)NCc1ccccc1,3.16 µM (active)
2,O=C(COC(=O)c1cc([N+](=O)[O-])ccc1N1CCOCC1)Nc1ccc(Cl)cn1,14.1 µM (active)
3,COC(=O)c1c(NC(=O)/C=C/C(=O)O)sc(C)c1-c1ccc(C(C)C)cc1,20 µM (active)
4,O=C(N/N=C/c1ccc(O)cc1O)/C(=C/c1ccccc1)CCO,inactive
5,COc1ccc(CCNC2=C(Cl)C(=O)N(Cc3ccccc3)C2=O)cc1OC,inactive
6,O=C(NNC(=O)c1cnccn1)c1ccc(Cl)c(Cl)c1,22.4 µM (active)
7,Cc1c(C(=O)N2c3ccccc3Sc3ccccc32)cccc1[N+](=O)[O-],inactive
8,C(=N\Nc1ccc2nncn2n1)/c1ccccn1,11.2 µM (active)
9,COc1cccc(CNCCc2c[nH]c3ccccc23)c1OCc1ccc(F)cc1,inactive
10,COc1ccc(O)c(/C=N/NC(=O)c2ccc(CSc3nc(C)cc(C)n3)cc2)c1,inactive
11,Cc1cc(=O)oc2c1c(C)nn2-c1cccc(Cl)c1,inactive
12,COC(=O)N/N=C/c1cn(CC(C)COc2ccccc2)c2ccccc12 (stereo not drawn),inactive
13,Cc1cc(C2=NNC(=NC3CC3)SC2)c(C)n1-c1ccccc1F,inactive
14,O=C(N/N=C/c1cc(Br)ccc1O)C(c1ccncc1)N1CCOCC1 (stereo not drawn),inactive
15,Cc1ccc(-c2cc(-c3ccccc3)nc(NN)n2)cc1,inactive
16,O=C(N/N=C\c1c(O)ccc2ccccc12)c1ccc(Cn2cccn2)o1,inactive
17,O=c1cc(-c2ccncc2)oc2c1ccc1ccccc12,inactive
18,COc1cc(/C=C2\COC/C(=C\c3cc(OC)c(OC)c(OC)c3)C2=O)cc(OC)c1OC,1.58 µM (active)
19,O=C(c1c(F)cccc1F)N1CCCC(c2nc(-c3ccc(Cl)cc3)no2)C1 (stereo not drawn),inactive
20,Cn1nc(C(=O)N2CCN(c3ccc(Cl)cc3)CC2)c2c1-c1ccccc1S(=O)(=O)C2,inactive
21,COc1ccc(OCc2cccc(C(=O)Nn3cc([N+](=O)[O-])cn3)c2)cc1,inactive

row,Compound,Potency
1,COc1cc2ccnc(Cc3cccc(OC)c3OC)c2cc1OC,inactive
2,COc1ccc2nc(NC(=O)C3CCN(S(=O)(=O)c4cccs4)CC3)sc2c1,inactive
3,O=C(c1ccc(Cn2c(=S)[nH]c3ccccc3c2=O)cc1)N1CCN(c2ccccn2)CC1,inactive
4,Cc1ccc(S(=O)(=O)Nc2cccc3cccnc23)cc1,inactive
5,CN(C)CCNC(=O)c1cccc(-c2cnc3c(NC=O)cc(-c4cccs4)cn23)c1,inactive
6,O=S(=O)(Nc1cccc2cccnc12)c1ccccc1,inactive
7,COc1cc(/C=N/Nc2ccc(Cl)c(C(=O)O)c2)ccc1OC(=O)c1ccco1,inactive
8,Cc1cc(C)c(C(=O)/C=C/c2ccc(C(C)C)cc2)c(=O)[nH]1,17.8 µM (active)
9,CCCCn1c(/C=N/Nc2nc3ccccc3[nH]2)nc2ccccc21,inactive
10,CN(c1ccccc1)c1ccc(/C=N/NC(=O)CC#N)cc1,inactive
11,CN(C)c1ccc(C(=O)N/N=C/c2cc(Br)cc(Br)c2O)cc1,inactive
12,COc1cccc(C(=O)NC2CC3CCCC(C2)N3CC(=O)Nc2ccccc2C(F)(F)F)c1 (stereo not drawn),inactive
13,S=C(NCCCN1CCOCC1)N1CCN(c2nc(-c3ccccc3)cs2)CC1,inactive
14,O=c1[nH]c(CN2CCN(c3ncccn3)CC2)nc2c(Br)cc(Br)cc12,inactive
15,O=C(C1CCC(CNS(=O)(=O)c2cccc3nsnc23)CC1)N1CC=C(c2ccccc2)CC1 (stereo not drawn),inactive
16,CN1C/C(=C/c2cccnc2)C(=O)/C(=C/c2cccnc2)C1,inactive
17,COc1cc(/C=C/C(O)=C/C(=O)/C=C/c2ccc(O)cc2)ccc1O,inactive
18,COc1ccc(CCn2c(C)cc(C(=O)CSc3nc(N)cc(=O)[nH]3)c2C)cc1,inactive
19,Cc1[nH]n2c(=O)cc(C(C)(C)C)nc2c1-c1ccccc1,11.2 µM (active)
20,C/C(=N\NC(=O)CSCc1ccc([N+](=O)[O-])cc1)c1ccccc1O,inactive
21,CC(O)CNCCNCc1c(OCc2ccccc2)ccc2ccccc12 (stereo not drawn),inactive
